Inconclusive results are not listed. A call without a number means that no potency is given here. Unmarked numbers belong to inactive results. Calls of active or inactive are those of the source. The call rests on the fitted dose curve; in most records, active means well fitted cell-killing curve with a large enough effect in the repeat runs; inconclusive means weak or mixed curves, or effect the other way; inactive means flat fitted curve, though single readings scatter.
Experiment: Nuclear factor erythroid 2-related factor 2/antioxidant responsive element (Nrf2/ARE) small molecule agonists: qHTS cell viability counter screen in human keratinocytes (AID 1919968); further: nearly all actives have a fitted effect of over 55% in size
Conditions: KeratinoSens HaCaT ARE cells viability, CellTiter-Fluor, 24 h; series mostly up to 92.4 µM
Outline: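 Cytotoxicity was multiplexed with the Nrf2/ARE luciferase assay in the same wells. Stably transfected HaCaT keratinocytes were treated with test compounds for 23 h at 37 C. Cell viability was then measured by CellTiter-Fluor fluorescence.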
Potency means the concentration at half of the fitted maximal effect.

Structure (SMILES) | Potency | activity change, negative = cytotoxicity
COc1ccc2c(C(=O)c3ccc(Cl)cc3)c(C)n(CC(=O)O)c2c1 | inactive | –
CCCC(Cn1cncn1)c1ccc(Cl)cc1Cl (configuration not stated) | inactive | –
C[C@@H]1CC[C@H]2[C@@H](C)C(=O)O[C@@H]3O[C@@]4(C)CC[C@@H]1[C@]32OO4 | inactive | –
CCC(=O)c1ccc(Cl)cc1 | inactive | –
CCOP(=S)(OCC)OC(Cl)C(Cl)(Cl)Cl (configuration not stated) | inactive | –
CC(=O)[O-].CC(=O)[O-].O.O.[Cd+2] | 42.7 µM (active) | –
CCN(CC)CCc1c[nH]c2ccccc12 | inactive | –
Oc1cc(Cl)cc(Cl)c1 | inactive | –
FC(F)(F)c1cccc(C2=CCN(CCc3ccc4ccccc4c3)CC2)c1 | inactive | –
COc1cccc2c1C(=O)c1c(O)c3c(c(O)c1C2=O)C[C@@](O)(C(=O)CO)CC3OC1CC(N2CCOC(OC)C2)C(O)C(C)O1 (some centres not stated) | 7.5 µM (active) | –
Cc1cc(C)nc(Nc2ccccc2)n1 | inactive | –
IC(I)=C(I)I | 27.3 µM (active) | –
CC(=O)[O-].CC(=O)[O-].CC(=O)[O-].[Cr+3] | inactive | –
O=CNC(N1CCN(C(NC=O)C(Cl)(Cl)Cl)CC1)C(Cl)(Cl)Cl (configuration not stated) | inactive | –
Cc1ncc(C[n+]2csc(CCO)c2C)c(N)n1 | inactive | –
C[C@H]1CC[C@@H]2[C@@H](C)[C@H]3[C@H](C[C@H]4[C@@H]5CC=C6CC(O[C@@H]7O[C@H](CO)[C@H](O)[C@H](O[C@@H]8O[C@H](CO)[C@@H](O)[C@H](O)[C@H]8O)[C@H]7O[C@H]7O[C@@H](C)[C@H](O)[C@@H](O)[C@H]7O)CC[C@]6(C)[C@H]5CC[C@]34C)N2C1 (some centres not stated) | 22.4 µM (active) | –
O=C1NCN(c2ccccc2)C12CCN(CC1COc3ccccc3O1)CC2 (configuration not stated) | inactive | –
O=C1c2ccccc2C(=O)c2ccccc21 | – | 8.6% [at 19 µM]
C1=CCC=C1 | inactive | –

Structure (SMILES) | Potency | activity change, negative = cytotoxicity
O=[N+]([O-])[O-].[Tl+] | inactive | –
CNC(C)Cc1ccccc1OC (configuration not stated) | inactive | –
CCCCCCBr | inactive | –
Fc1ccc(C2(Cn3cncn3)OC2c2ccccc2Cl)cc1 (configuration not stated) | inactive | –
Nc1ccc([N+](=O)[O-])cc1 | 61.1 µM (active) | –
CCCC(C)C1(CC)C(=O)N=C(S)NC1=O (configuration not stated) | inactive | –
CC(C)O.CC(C)O.OCCN(CCO)CCO.OCCN(CCO)CCO.[Ti] | inactive | –
CCCCOC(C)=O | inactive | –
CC(C)[C@@H](Nc1ccc(C(F)(F)F)cc1Cl)C(=O)OC(C#N)c1cccc(Oc2ccccc2)c1 (some centres not stated) | inactive | –
COP(=S)(OC)Oc1cc(Cl)c(I)cc1Cl | inactive | –
CCN(CC)C(C)C(=O)c1ccccc1 (configuration not stated) | inactive | –
O=C(NC(=O)c1c(F)cccc1F)Nc1cc(Cl)c(OC(F)(F)C(F)F)c(Cl)c1 | inactive | –
CC(=O)[O-].CC(=O)[O-].CC(=O)[O-].[Sb+3] | – | 0.851% [at 3.27 µM]
O=[N+]([O-])c1cccc(CCl)c1 | inactive | –
Clc1c(Cl)c(Cl)c(Cl)c(Cl)c1Cl | – | 1.8% [at 8.39 µM]
CC(=O)[O-].CC(=O)[O-].O.O.O.[Pb+2] | inactive | –
CCOP(=O)(NC(C)C)Oc1ccc(SC)c(C)c1 (configuration not stated) | inactive | –
CC1CCCC1 | inactive | –
